Sampled rows, rich in hits. Any-hit rate of the full collection: about 7.5%.
Rab9 promoter act = activates the Rab9 promoter | Huh7 Rab9 promoter-luciferase reporter, luminescence, 24 h | Potency, µM (top dose mostly 9.22 µM), without a hit: at the top dose activation, negative = inhibition, actives largely listed as activators | actives 2.8% (n = 320,000); further: % of control where 0% means no effect; nearly all actives have a fitted effect of over 60% in size
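Using Huh7 cells stably transfected with Rab9 promoter–luciferase, compounds were incubated 24 h at 37 °C, 5% CO2; luciferase luminescence was read 10 min after reagent addition.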
SMN2 splice enh = SMN2 splice variant enhancement; HEK293 SMN2-luciferase splicing reporter, luminescence, 30-36 h; Potency, µM (doses to about 46.1 µM), inactives show top-dose activity change, positive = activation, hits mostly activators; actives 2.8% (n = 210,000); further: % of control where 0% means no effect; nearly all actives have a fitted effect of over 55% in size
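qHTS luciferase splicing reporter: luminescence rises when SMN2 exon 7 is included in transfected HEK293 cells. Compound exposure lasted 30-36 h at 37C, with 4.5 mM final sodium butyrate as control, followed by a ONE-Glo read.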
Luc counter = counter-screen: inhibitors of Kinase-Glo firefly luciferase. Potency, µM (titrated, usually from 38.3 µM), without a hit: at the top dose activity change, negative = inhibition, usual class: inhibitors. AID 1379. Q27757. Kinase-Glo luciferase, ATP luminescence, 8 min. actives 0.28% (n = 200,000); further: on the % scale 0 is the no-effect control and ±100 the full control effect; nearly all actives have a fitted effect of over 60% in size
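Compounds were added to a substrate mix at pH 7.2 (50 mM imidazole, 10 uM ATP, within the enzyme's linear range), followed by Kinase-Glo detection reagent; luminescence was measured after 8 minutes at ambient temperature.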
ELG1 genotoxic = inducers of genotoxicity in HEK293T ELG1-luciferase cells; HEK293T ELG1-luciferase reporter, luminescence, 16 h; actives 1.3% (n = 330,000); Potency, µM (doses to about 46 µM), for the others: at the top dose activity change, positive = activation, most hits filed as activators; further: % of control where 0% means no effect; nearly all actives have a fitted effect of over 60% in size
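Quantitative HTS format in 1536-well plates. HEK293T ELG1-luciferase reporter cells receive test compound and are incubated 16 hr at 37 °C, 5% CO2; ONE-Glo added, 30 min room temperature, then luminescence read.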
NPC1 promoter act = NPC1 promoter activation; Huh7 NPC1 promoter luciferase reporter, 24 h; Potency, µM (highest dose often 9.22 µM), without a hit: at the highest dose activation, most hits filed as activators; actives 2.4% (n = 320,000); AID 485313; further: % of control where 0% means no effect; nearly all actives have a fitted effect of over 60% in size
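Huh7 cells stably carrying NPC1 promoter–luciferase, plated in Opti-MEM with 10% FBS for 2 h, were exposed to compound in DMSO for 24 h at 37 °C; luciferase reagent was added for 10 min and luminescence read.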
FLuc modulator = inhibits or activates purified firefly luciferase, miR-21 counter-screen; P08659; purified FLuc, Km substrates, luminescence inhibition; Potency, µM (series often up to 57.5 µM), inactives show top-dose activity change, negative = inhibition, most hits filed as inhibitors; actives 6.9% (n = 360,000); AID 588342;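 further: plate controls were vehicle for no effect and reference inhibitor for full effect; nearly all actives have a fitted effect of over 55% in size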
Target sequence (P08659 whole entry, looked up): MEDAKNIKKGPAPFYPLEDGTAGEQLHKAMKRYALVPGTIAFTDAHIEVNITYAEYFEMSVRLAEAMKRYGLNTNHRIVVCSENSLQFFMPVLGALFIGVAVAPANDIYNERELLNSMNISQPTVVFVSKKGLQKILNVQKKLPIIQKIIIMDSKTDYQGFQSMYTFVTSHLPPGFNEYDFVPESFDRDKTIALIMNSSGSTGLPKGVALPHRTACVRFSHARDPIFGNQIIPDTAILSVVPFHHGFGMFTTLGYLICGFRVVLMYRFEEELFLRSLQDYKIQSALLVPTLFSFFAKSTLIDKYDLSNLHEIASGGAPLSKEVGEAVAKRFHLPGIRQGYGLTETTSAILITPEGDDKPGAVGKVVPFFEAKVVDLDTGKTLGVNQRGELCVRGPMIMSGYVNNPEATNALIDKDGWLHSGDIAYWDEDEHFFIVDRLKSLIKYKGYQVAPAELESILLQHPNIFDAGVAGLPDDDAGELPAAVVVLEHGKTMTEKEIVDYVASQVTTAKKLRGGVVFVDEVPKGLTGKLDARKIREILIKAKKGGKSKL
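Purified P. pyralis luciferase, 10 nM final, with Km-level 10 uM D-luciferin and 10 uM ATP in 50 mM Tris acetate pH 7.5, 10 mM Mg acetate, 0.01% Tween-20, 0.05% BSA; 6-point qHTS titration about 60 µM downward; luminescence read.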
The depositor's hits bear a star; ? = inconclusive; . = no result given; [ ] = remark or other dose. The call rests on the fitted dose curve; in most records, active means well fitted curve in the direction sought with a large enough effect; inconclusive means small, poorly fitted or top-dose-only effect, or another doubt; inactive means no such curve, though single readings can be large; an effect the other way counts as inactive or inconclusive. Potency means the concentration at half of the fitted maximal effect.

SMILES	Rab9 promoter act	SMN2 splice enh	Luc counter	ELG1 genotoxic	NPC1 promoter act	FLuc modulator
O=C(/C=C/c1ccco1)Nc1cccc2cccnc12	26%	?	-4%	?	26%	15µM*
CC(NC(=O)CCn1ccc2cc(S(=O)(=O)N3CCCC3)ccc21)c1ccccc1 (stereo unspecified)	1%	.	.	0%[9.26 µM]	-4%	-3%
O=C(CSc1nnc(NC(=O)c2ccccc2Cl)s1)NC1CC1	4.5µM*	.	.	17%	?	12µM*
O=C(Nc1ccccc1)c1ccccc1O	26%	-4%	8%	?	26%	11µM*
CCC(C)(C)c1ccc(OC(=O)c2cccnc2Cl)cc1	6%	.	.	?	-1%	4.8µM*
Cc1ccc2nc(COc3ccc(Cl)cc3)cc(=O)n2c1	1.3µM*	13µM*	3%	23%	3.5µM*	?
CN(C)S(=O)(=O)c1cccc(-c2cn3ccccc3n2)c1	26%	1%	0%	2%	14%	-11%
CN(CC(=O)Nc1ccccc1C(=O)NC1CC1)Cc1ccc(N(C)C)cc1	1%	.	.	2%	-1%	6%
Cc1ccc(-c2cc(-c3nnc(SCC(=O)NCC(C)C)n3N)c3ccccc3n2)cc1	4%	4%	-6%	1%	23%	17µM*
CSc1cccc(NC(=O)C(c2ccccc2)N2Cc3ccccc3C2=O)c1 (stereo unspecified)	.	.	.	.	.	-11%
COc1ccc2c(c1)NC(c1ccc(OCC(C)C)cc1)=NC(c1ccncc1)=N2	.	3%	.	.	.	-7%
CNc1nc(-c2ccc3c(c2)CCN3C(=O)c2ccccc2F)cs1	0.56µM*	13µM*	-15%	?	1.6µM*	1.5µM*
CCn1c2ccc(C)cc2c2nc3cc(C(=O)O)ccc3nc21	?	14%	-1%	?	19%	27µM*
CCCN(CCC)C(=O)C1CCCN(c2ncnc3onc(-c4ccc(F)cc4)c23)C1 (stereo unspecified)	.	.	.	.	.	2%
COC(=O)c1cn(NC(=O)/C=C/c2ccc(OC)c(OC)c2)c(=O)c2ccccc12	-5%	15%	-1%	12%	0%	0%
Cc1cc(C(F)F)n2nc(C(=O)Nc3sc4c(c3C(N)=O)CCC4)nc2n1	-2%	-8%	0%	1%	2%	12µM*
CCc1ccccc1NC(=O)c1cn(C)c(=O)c2ccccc12	.	6%	.	.	.	1%
O=C(O)CNC(=O)[C@@H](CS)Cc1ccccc1	.	6%[20.6 µM]	2%[17.1 µM]	.	.	.
Cc1ccc(C)c(N2CCN(C(=O)c3ccc(NC(=O)c4nsc5ccccc45)cc3)CC2)c1	.	.	.	.	.	17µM*
Cc1cccnc1Nc1nc(-c2ccc(O)cc2O)cs1	3.2µM*	.	.	?	?	15µM*
CCc1ccc(NC(=O)c2cc(C)on2)cc1	0.89µM*	6.3µM*	-6%	?	0.5µM*	3µM*
C/C=C/c1ccc(OC(C)=O)c(OC)c1	1%	-29%	-3%	1%	-1%	-3%
Cc1ccc(C(=O)Nc2cccnc2Cl)cc1Cl	?	.	.	18µM*	?	17µM*
O=C(Nc1cccnc1)c1cc(-c2ccc(F)cc2)on1	-4%	2%	-6%	10%	-3%	2.4µM*
O=C(NC1CC2CCCC(C1)N2Cc1cccs1)c1ccc([N+](=O)[O-])cc1 (stereo unspecified)	-1%	4%	3%	-4%	-8%	0%
SMILES	Rab9 promoter act	SMN2 splice enh	Luc counter	ELG1 genotoxic	NPC1 promoter act	FLuc modulator
CCOc1ccc(NC(=O)CN(C)C(=O)c2cc3c(s2)CCC(C)C3)cc1OCC (stereo unspecified)	1%	.	.	0%	-3%	-20%
CC1(C)CC(=O)c2cnc(N3CCc4ccccc43)nc2C1	3.5µM*	.	.	?	2.8µM*	2.1µM*
COc1ccc(-c2cc3nc(C)n(N)c(=O)c3s2)cc1	0.0032µM*	.	.	?	0.079µM*	0.076µM*
Cc1ccc(Nc2nc(N)nc(CSc3nccn3C)n2)cc1	1.6µM*	13µM*	-2%	2.9µM*	2.5µM*	9.5µM*
Cc1cc(-n2nc3ccccc3n2)c(O)c([N+](=O)[O-])c1	-5%	.	.	0%	2%	2%
COc1ccccc1CNC(=O)c1oc2ccc3c(c2c1C)C(=O)CC(C)(C)O3	.	13%	.	.	.	5.4µM*
Cc1cc(C)nc(N/N=C/c2ccc(N3CCOCC3)cc2)n1	-18%	20%	-1%	-10%	-7%	1%
CC1=[N+](CC(=O)c2ccccc2)CCn2cccc21	3.5µM*	.	-2%	?	?	0%
CC(C)(C)c1ccc(C(=O)NCc2ccc(Cl)cc2)cc1	18%	-7%	-1%	-1%	24%	-3%
CCC(=O)Nc1cccc(C(=O)c2ccccc2)c1	2%	3%	2%	10%	0%	-8%
O=C(OCc1nnc(-c2ccccc2)o1)c1cc(=O)c2ccccc2o1	5%	6%	7%	8%	3%	?
Cn1ccnc1SCC(=O)c1ccc2ccccc2c1	1µM*	?	-7%	?	2.2µM*	8.5µM*
CCCc1cc(N2CCN(c3cc(Cl)ccc3C)CC2)n2cnnc2n1	.	4%	.	.	.	-4%
CCOc1cc(/C=N/Nc2nn3cnnc3c3ccccc23)ccc1O	18%	.	.	8%	25%	5.4µM*
Cc1ccc(S(=O)(=O)Oc2ccc(C)cc2/C=N/N=C2\NC(=O)C(C)S2)cc1 (stereo unspecified)	?	-8%	-1%	?	11%	9.5µM*
CCOc1ccc(NC(=O)C(CC)n2c(=O)c(-c3ccccc3NC(C)=O)nc3ccccc32)cc1 (stereo unspecified)	.	.	.	.	.	-8%
Cc1ccc2nc(NC(=O)c3cc(=O)c4cc(C)c(C)cc4o3)sc2c1	.	-5%	.	.	.	-8%
Cc1ccc(O)c(C(=O)CC(=O)c2cccc(F)c2)c1	?	35µM*	1%	7%	?	-7%[2.3 µM]
COc1cc([N+](=O)[O-])ccc1NC(=O)CCCOc1ccccc1	1%	6%	7%	1%	1%	-1%
CCOC(=O)c1c(C)[nH]c(C(=O)COC(=O)CSC)c1C	-6%	8%	1%	3%	-3%	11µM*
O=C(O)c1cccc(N/N=C/c2cccc3ccccc23)c1	?	.	.	?	0.1µM*	0.076µM*
COc1ccc(/C=C\c2onc(C)c2S(=O)(=O)N2CCC(C(=O)NCCC(C)C)CC2)cc1	6.3µM*	-10%	3%	0%	-3%	1%
O=C(OCc1ccc(COC(=O)c2cccnc2Cl)cc1)c1cccnc1Cl	-7%	-4%	-2%	-3%	-5%	?
CC(=O)Nc1cc(C(=O)OCC(=O)c2ccccc2)ccc1C	4.5µM*	10µM*	-3%	15µM*	3.2µM*	19µM*
C=CCNc1nc(N)c(C(=O)Nc2cc(C)on2)s1	?	11µM*	-4%	16%	?	17µM*
